Experimental data reported in PubChem BioAssay (NCATS).
Records with an inconclusive call do not appear. Values without a mark were called inactive. The source made the active and inactive calls. Calls follow the shape of the dose curve; as a rule, active = well fitted inhibition curve with a large enough effect; inconclusive = small, poorly fitted or top-dose-only effect; inactive = no such curve, though single readings can be large or run the other way.

assay: BET inhibitor-based combinations targeting novel dependencies in MECOM-rearranged (r) AML: MV-4-11 cell line (AID 2202233); conditions: MV-4-11 AML viability, CellTiter-Glo luminescence, 48 h; series mostly up to 46 µM; also: nearly all actives have a fitted effect of over 45% in size
Source text: Ecotropic viral insertion site 1 (EVI1) is located on chromosome 3q26.2 as part of the MECOM (MDS and EVI1 complex) locus. Under normal hematopoiesis, EVI1 is a regulator of hematopoietic stem cell maintenance and self-renewal and EVI1 levels decrease as the cells differentiate. In approximately 5-10% of de novo acute myeloid leukemia (AML) EVI1 is aberrantly expressed, including Chromosomal inv(3)(q21;q26.2) or t(3;3)(q21;q26.2) alterations (MECOM-r) that account for about 50% of AML with EVI1 overexpression 31. AMLs with high levels of EVI1 have a poor prognosis and an overall survival time averaging between 10-14 months. EVI1 overexpression confers resistance in leukemia cells, highlighting the need to develop new targeted therapies for EVI1 overexpressing AMLs. Here, we performed an unbiased chemical drug screening by evaluating the single agent activity of a collection of 2,480 oncology-focused, approved and investigational drugs (NCATS Mechanism Interrogation Plates, MIPE v5.0) against a panel of seven AML cell lines. These included four MECOM-r cell-lines (AML-191, AML-194, UCSD-AML1 and HNT-34) and three non-MECOM-r AMLs (MV4-11, OCI-AML3 and SET-2). Exploiting the mechanistic redundancy built in the library, we identified target-level sensitivities in MECOM-r AML cells and relative activity as compared to other AML subtypes.
A collection of 2480 mechanistically annotated dugs (MIPE v5.0) was used to screen four 3q26.2 rearranged AML cell lines and three non-3q26.2 rearranged AML cell lines. This library purposely exploits redundancy by including multiple inhibitors of key onco-targets, while simultaneously encompassing mechanistic diversity, targeting more than 800 distinct mechanisms of action. Briefly, cells were seeded in 5 uL of growth media using a Multidrop Combi dispenser into 1536 well white polystyrene tissue culture treated plates (Corning) at a density of 500cells/well. For each cell-line, for each of the 2480 drugs in MIPE v5.0 library, an 11-point dose curve was generated via a 1536 pin-tool. Plates were incubated for 48 hr at standard incubator conditions, covered by a stainless steel gasketed lid to prevent evaporation. Cell viability was determined by luminescence based, Cell Titer Glo assay (Promega). In detail, 3 uL of Cell Titer Glo were added to each well and plates were incubated at room temperature for 15 min with a stainless-steel lid in place. Luminescence readings were taken using a Viewlux (PerkinElmer) with a 2 s exposure time per plate. Compound dose-response curves were normalized to DMSO and empty well controls on each plate. Quantitative drug activity data from dose-response curves was determined utilizing area Under the Curve (AUC) and Z-transformed AUC (Z-AUC, a mean-centering transformation applied to each individual cell-line screened).
Potency is read from the fitted curve at half-maximal effect.

Compound | Potency | viability, % of control
COc1ccc(-c2cnc3c(-c4cccc5ncccc45)cnn3c2)cc1 | 7420 nM (active) | 
CCN(CC)CCNC(=O)c1c(C)[nH]c(/C=C2\C(=O)Nc3ccc(F)cc32)c1C | 46.8 nM (active) | 
COc1ccc(N(C)c2nc(C)nc3ccccc23)cc1 | 10.5 nM (active) | 
CCn1c(C(=O)N(C2CC2)C2CC2)cc2c3c(ncn3C)c(Nc3cc(C)n(C)n3)nc21 | 2630 nM (active) | 
CC1CCN(c2cc(N3CCN(C)CC3)ccc2NC(=O)c2cc(C#N)c[nH]2)CC1 | 8330 nM (active) | 
Nc1ccc(/C=C/C(=O)NCc2cc3cc(-c4ccc(C(=O)N5CCC(F)(F)CC5)cc4)cc(-c4ccc(F)cc4)c3o2)cn1 | 2350 nM (active) | 
Fc1ccc(-c2nc(-c3ccccc3F)[nH]c2-c2ccncc2)cc1 | inactive | 
CCNC(=O)CCC/C=C\C[C@@H]1[C@@H](/C=C/C(O)CCc2ccccc2)[C@@H](O)C[C@@H]1O (stereo not given in full) | inactive | 
CO[C@@H](C(=O)N1Cc2[nH]nc(NC(=O)c3ccc(N4CCN(C)CC4)cc3)c2C1)c1ccccc1 | 148 nM (active) | 
CN1CCN(c2ccc(OC(F)(F)F)c(Nc3ncc4c(n3)-c3c(c(C(N)=O)nn3CCO)CC4)c2)CC1 | 93.4 nM (active) | 
O=[N+]([O-])c1ccc(Nc2ccccc2-c2ccccc2)c2nonc12 | 26300 nM (active) | 
O=C(O)CCc1ccc(NCc2cccc(Oc3ccccc3)c2)cc1 | inactive | 
CCC(C)N(C)C(=O)c1cc2ccccc2c(-c2ccccc2Cl)n1 (stereo not given) | inactive | 
CC1(C)NC(=O)N(c2ccc([N+](=O)[O-])c(C(F)(F)F)c2)C1=O | inactive | 
Cc1ccccc1-n1nc(-c2c(-c3ccc(F)cc3)nn3c2NC[C@@H](CO)C3)ccc1=O | inactive | 
CCN(c1ccccc1)c1cc(NC)[n+](C)c(C)n1 | inactive | 
COc1cccc2c1CCCC2CCCN1CCN(C2CCCCC2)CC1 (stereo not given) | 16600 nM (active) | 
CC(C)(C)COc1ccc(-n2cc(C(=O)O)cn2)cc1C#N | inactive | 
O=P(O)(O)C(O)(Cc1cccnc1)P(=O)(O)O | inactive | 
CC(C)(C)NCC(O)c1ccc(O)c(CO)c1 (stereo not given) | inactive | 

Compound | Potency | viability, % of control
NC(=O)c1cnccn1 | inactive | 
COc1cccc([C@@H](C)NCCCc2ccccc2Cl)c1 | 20900 nM (active) | 
CCCCCCCCCCCCc1ccc(S(=O)(=O)Nc2nncs2)cc1 | inactive | 
Cc1cc(Nc2ncc3c(n2)N(C)C(=O)N(c2cc(NC(=O)c4cccc(C(F)(F)F)c4)ccc2C)C3)n(C)n1 | 37.2 nM (active) | 
O=C(/C=C/c1ccc(O)cc1)c1ccc(O)cc1O | 11800 nM (active) | 
C1Cc2[nH]nc(-c3nn[nH]n3)c2C1 | inactive | 
O=C(O)c1ccc2cc(-c3ccc(O)c(C45CC6CC(CC(C6)C4)C5)c3)ccc2c1 | 934 nM (active) | 
CN1C2CCC1CC(OC(=O)C(CO)c1ccccc1)C2 (stereo not given) | inactive | 
CCN1CCN(Cc2ccc(Nc3ncc(F)c(-c4cc(F)c5nc(C)n(C(C)C)c5c4)n3)nc2)CC1 | 296 nM (active) | 
Cc1cn([C@@H]2C[C@@H](O)[C@H](CO)O2)c(=O)[nH]c1=O | inactive | 
CC[C@@]1(O)C(=O)OCc2c1cc1n(c2=O)Cc2cc3c(CN(C)C)c(O)ccc3nc2-1 | 11.8 nM (active) | 
Fc1ccc2[nH]ccc2c1-c1nc(N2CCOCC2)c2sc(CN3CCN(CC4CC4)CC3)cc2n1 | 14800 nM (active) | 
Cn1ccc2cc3c(cc21)CCN3C(=O)Nc1cccnc1 | inactive | 
O=C(O)C1CCCN(CCC=C(c2ccccc2)c2ccccc2)C1 (stereo not given) | inactive | 
CCCc1cc(=O)[nH]c(=S)[nH]1 | inactive | 
COc1cc(C(=O)NC2CCN(C)CC2)c(F)cc1Nc1ncc2c(n1)N(C1CCCC1)CC(F)(F)C(=O)N2C | 105 nM (active) | 
c1ccc2c(CCNc3ccc(Nc4ccncc4)cc3)c[nH]c2c1 | 934 nM (active) | 
CCN(CCCOc1ccc2c(Nc3cc(CC(=O)Nc4cccc(F)c4)[nH]n3)ncnc2c1)CCOP(=O)(O)O | 372 nM (active) | 
CN1CCN(C(=O)c2ccc3cc(CCNc4ncnc5ccc(C#N)cc45)ccc3c2)CC1 | 7420 nM (active) | 
CC(C)NC(=O)N1CC[C@H](N=C2Nc3cc(F)ccc3N(CC(F)F)c3ccc(Cl)cc32)C1 |  | 94.7% [at 8.46 µM]
